In PubChem BioAssay AID743262 (National Center for Advancing Translational Sciences (NCATS), 2014):
Out of some 1,300 compounds screened, about 25 (2%) were called active. Not shown: some 9% with an inconclusive outcome. This is one part of a sample in which actives are shown more often than they occur. Calls follow the shape of the dose curve; as a rule, active = well fitted activation curve with a large enough effect; inconclusive = small, poorly fitted or top-dose-only effect; inactive = flat fitted curve, though single readings scatter.

Biological target: Glucagon-like peptide 1 receptor (Homo sapiens) (UniProt P43220)
Assay: qHTS of GLP-1 Receptor Agonists: Hit Validation
Settings: HEK293 GLP-1R, cAMP-response luciferase, 4-6 h; series mostly up to 46.1 µM
Outline: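 Luminescence from a cAMP-responsive luciferase reporter was read 12 min after detection reagent at RT. Before that, HEK293 cells stably expressing GLP-1R plus reporter, seeded 12 h earlier, were exposed to compound for 4-6 hr at 37 deg C.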
Potency is read from the fitted curve at half-maximal effect.

Chain of Glucagon-like peptide 1 receptor (Homo sapiens) (P43220 whole entry, looked up): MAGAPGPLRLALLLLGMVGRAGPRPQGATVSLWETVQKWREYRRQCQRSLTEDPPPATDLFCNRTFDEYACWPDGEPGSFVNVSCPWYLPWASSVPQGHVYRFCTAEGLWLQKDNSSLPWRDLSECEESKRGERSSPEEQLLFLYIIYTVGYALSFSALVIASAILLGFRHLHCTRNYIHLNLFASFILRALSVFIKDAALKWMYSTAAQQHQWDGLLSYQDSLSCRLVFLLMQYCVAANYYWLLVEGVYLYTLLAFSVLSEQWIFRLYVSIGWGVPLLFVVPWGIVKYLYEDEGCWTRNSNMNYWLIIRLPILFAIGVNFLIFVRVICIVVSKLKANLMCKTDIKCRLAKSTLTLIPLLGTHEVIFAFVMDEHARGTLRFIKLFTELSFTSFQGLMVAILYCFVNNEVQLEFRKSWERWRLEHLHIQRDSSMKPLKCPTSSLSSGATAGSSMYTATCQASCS

Potency, active:
COc1ccc(C2=Nn3c(nnc3-c3ccccc3Cl)SC2)cc1OC1CCOC1 (stereo unspecified) 13 µM, COc1ccc(-c2cc(NC=O)c3ncc(-c4ccc(OC)c(OC)c4)n3c2)c(OC)c1 2.59 µM, COc1ccc(CN(C)Cc2nc(Cc3ccccc3Cl)no2)cc1OC 16.4 µM, Nc1nnc(-c2cn(-c3ccccc3)nc2-c2ccccc2)o1 5.17 µM

Potency, inactive:
CCN(CC)c1ncnc2c1cnn2Cc1ccc(C)cc1, COc1cccc(C2=CC(=O)C[C@H](c3ccc(OC)c(OC)c3)C2)c1, C#CCOc1ccc2c3c(c(=O)oc2c1)CCCC3, Cc1cccc(C(=O)N2CCC[C@H]2C(=O)N2CCC[C@H]2C(=O)NCc2ccncc2)c1, CCOC(=O)CN1C(=O)S/C(=C/c2ccc(OCc3ccc(C(=O)O)cc3)cc2)C1=O, OC(CNCc1cccc(Br)c1)c1ccccc1 (stereo unspecified), N#Cc1c(NCCCO)nc(-c2ccccc2)c2c1CCCC2, COc1ccc(-c2cnc3c(NC=O)cc(-c4ccc(C(=O)N5CCOCC5)cc4)cn23)cc1OC, COc1ccc(-c2csc(C(C)(NC(C)=O)c3ccccc3)n2)cc1 (stereo unspecified), OC1CCCN(c2c3c(nc4cc(-c5cccc(F)c5)nn24)CCCC3)C1 (stereo unspecified), Cc1ccc(CNc2cc(-c3nn4c(C)nnc4s3)ccc2C)s1, COc1ccc(F)cc1-c1cc(NC(C)=O)c2ncc(-c3cc(OC)c(OC)c(OC)c3)n2c1, CC(=O)c1ccc(-c2cnc3c(NC=O)cc(-c4ccccc4Oc4ccccc4)cn23)cc1, COc1cc2c(cc1OC)/C(=C/C(=O)c1ccccc1)NCC2, Cc1cccc(OCCNc2cc(N3CCOCC3)ccc2[N+](=O)[O-])c1, COc1cccc(-c2cnc3c(NC(C)=O)cc(-c4ccc(OC)c(OC)c4)cn23)c1, COc1ccc(C(C)=O)cc1COC(=O)c1ccc2c(c1)OCCO2, CCN(CC)c1nc2ccccc2nc1C(C#N)C(=O)NCCCOC (stereo unspecified), ClCCn1cnc2c(SCc3ccccc3)ncnc21, O=C(OCc1csc(-c2ccccc2)n1)c1ccccc1O, COc1ccc(-c2cc(NC=O)c3ncc(-c4ccc(C(C)=O)cc4)n3c2)cc1OC, CC(C)n1nnnc1SCC(=O)N1N=C(c2cccs2)CC1c1cccs1 (stereo unspecified), N#Cc1nc(-c2cccs2)oc1NCc1ccco1, COc1ccc(CC(=O)OCC(=O)N2c3ccccc3CC2C)cc1OC (stereo unspecified), CC1CCN(CCCNC(=O)c2cc3c(Cl)nc4ccccc4c3s2)CC1, Cc1ccnc(NC(=O)C23CC4CC(CC(C4)C2)C3)c1, Cc1nn(C)cc1CNC(=O)c1cnn2c(C(F)F)cc(C3CC3)nc12, COc1cccc(-c2cnc3c(NC=O)cc(-c4ccc(N(C)C)cc4)cn23)c1, Cc1cc(C)c2c(N)c(C(=O)NCC3CCCCC3)sc2n1, Cc1cccc(-c2nc(C#N)c(N3CCCCCC3)o2)c1, O=CNc1cc(-c2ccccc2)cn2c(-c3ccc(F)c(Cl)c3)cnc12, Cc1cccc(-c2nnc3sc(-c4ccccc4C)nn23)c1, COc1ccc(N/C=C/C(=O)c2ccc(OC)c(OC)c2)cc1, COc1cccc(Nc2nc(N)c([N+](=O)[O-])c(NCc3ccco3)n2)c1, Cc1ccc(-c2cc(NC=O)c3ncc(-c4cnn(C)c4)n3c2)cc1, COC(=O)c1ccc(OCC2c3cc(OC)c(OC)cc3CCN2C(C)=O)cc1 (stereo unspecified), CC(=O)c1cc(C#N)c(SCC(=O)OC(C)(C)C)nc1C
